The results in this text go back to the supplement of paper PMC7156485.

Molecules are shown by their SMILES.
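Further: TDF is a line of transformed human dermal fibroblasts of mesenchymal origin.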

The test system of the assay is TDF. Kind of assay: H1.0 immunofluorescence intensity relative to DMSO (% of DMSO); higher = stronger H1.0 induction, active = 120 or more. The following applies: concentration: 10 µM; 24 h. The method, boiled down:
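In 384-well plates holding 800 HCC1569 or TDF cells per well in RPMI with 10% FBS, compounds were tested at 10 µM for 24 h at 37 °C in triplicate. Fixation used 3.7% formaldehyde. Staining used a rabbit anti-H1.0 antibody with an AlexaFluor 647 secondary, plus DAPI. Each value, H1.0 nuclear intensity or cell number, is a median of replicates shown as percent of the plate control, and HCC1569 values were smoothed for positional effects.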
Consider `CC1=NN(c2ccc(C(=O)O)cc2)C(=O)/C1=C\c1ccc(-c2cc(C)c(C)cc2[N+](=O)[O-])o1`, for which the H1.0 immunofluorescence intensity was 84.9 (inactive).

Consider `COc1ccc(CN(CCN(C)C)c2ccccn2)cc1.O=C(O)C=CC(=O)O` [Pyrilamine maleate], for which the H1.0 immunofluorescence intensity is 99.6 (inactive). The figure for `O=C(O)C1=CC(=C(c2ccc(O)c(C(=O)O)c2)c2ccc(O)c(C(=O)O)c2)C=CC1=O` [Aurintricarboxylic acid] is 89.4 (inactive); for `COC(C(=O)C(O)C(C)O)C1Cc2cc3cc(OC4CC(OC5CC(O)C(O)C(C)O5)C(O)C(C)O4)c(C)c(O)c3c(O)c2C(=O)C1OC1CC(OC2CC(OC3CC(C)(O)C(O)C(C)O3)C(O)C(C)O2)C(O)C(C)O1` (centres undefined) [Plicamycin] it is 103 (inactive); for `CC(=O)OC1CC2CCC3C(CCC4(C)C3CC([N+]3(C)CCCCC3)C4OC(C)=O)C2(C)CC1N1CCCCC1` (centres undefined) [Vecuronium] it is 99.2 (inactive).

As for `Nc1ccc(-c2cccc3c(=O)cc(N4CCOCC4)oc23)cc1`, the H1.0 immunofluorescence intensity is 82.5 (inactive). Consider `Cc1cc(C(C)(C)C)c(O)c(C)c1CC1=NCCN1.Cl` [Oxymetazoline hydrochloride], for which the H1.0 immunofluorescence intensity was 93.9 (inactive). The figure for `c1ccc(-c2n[nH]c3c2oc2ccccc23)cc1` is 94.2 (inactive); for `CC(C)(C)c1nc2c3cc[nH]c(=O)c3c3cc(F)ccc3c2[nH]1` [JAK Inhibitor I] it is 90.3 (inactive). In the case of `CC1=c2[nH]c3c(c2CCN1)C=CC(=O)C=3.Cl.O.O`, the H1.0 immunofluorescence intensity is 97.7 (inactive).

Consider `CC(C)C[C@@H](C(=O)O)c1cc(-c2ccc(C(F)(F)F)cc2)cc(-c2ccc(C(F)(F)F)cc2)c1`, for which the H1.0 immunofluorescence intensity is 93.7 (inactive). The figure for `CCCCCCCCc1ccc(CCC(N)(CO)CO)cc1.Cl` is 210 (active); for `C[C@H](C#Cc1ccc(Cc2ccc(F)cc2)s1)N(O)C(N)=O` it is 100 (inactive). With `COc1cccc2oc(-c3ccccc3)cc(=O)c12` [5-Methoxyflavone] the figure was 100 (inactive); with `Cl.Cn1c(=O)c(Oc2ccc(F)cc2F)cc2cnc(NC3CCOCC3)nc21`, 89 (inactive); with `CCCCCC(O)C=CC1C(O)CC(O)C1CC=CCCCC(=O)O` (racemic), 88.4 (inactive).

`CC(C)(C=O)Cc1cc(C(C)(C)C)c(O)c(C(C)(C)C)c1`: the H1.0 immunofluorescence intensity is 92 (inactive). As for `C[C@H](c1ccc(F)cc1CCCC(=O)O)N(c1cc(F)ccc1F)S(=O)(=O)c1ccc(Cl)cc1`, the H1.0 immunofluorescence intensity was 94.6 (inactive). With `NC(C(=O)O)C1CC1C(=O)O` [(2S,1'S,2'S)-2-(carboxycyclopropyl)glycine] the figure was 85.1 (inactive); with `CCCCC1=NC2(CCCC2)C(=O)N1Cc1ccc(-c2ccccc2-c2nn[nH]n2)cc1`, 101 (inactive); with `c1ccc(-c2[nH]ncc2-c2ccnc3ccccc23)nc1`, 94.8 (inactive). With `CC1OC(OCC2OC(Oc3c(-c4ccc(O)c(O)c4)oc4cc(O)cc(O)c4c3=O)C(O)C(O)C2O)C(O)C(O)C1O` (centres undefined) [Rutin] the figure was 91.6 (inactive); with `Oc1cc(O)c2c(c1)OC(c1ccc(O)c(O)c1)C(O)C2` (single isomer, unassigned; (-)) [(-)-Epicatechin], 100 (inactive). With `COc1ccc(S(=O)(=O)N2CCC[C@H]2C(=O)Nc2cc(C)cc(C)c2)cc1` the figure was 95.5 (inactive); with `Nc1ncnc2c1ncn2C1CCCC1` [9-cyclopentyladenine], 95.1 (inactive). As for `CC1(NC(=O)CBr)CCC(C(C)(C)NCC(O)COc2cccc3[nH]ccc23)CC1` (racemic), the H1.0 immunofluorescence intensity is 93.2 (inactive). As to `COc1ccc2c(c1)c(CC(=O)OCC(=O)O)c(C)n2C(=O)c1ccc(Cl)cc1` [Acemetacin], the H1.0 immunofluorescence intensity is 95.4 (inactive). The figure for `COc1c(O)cc(O)c2c(=O)cc(-c3ccccc3)oc12` [Wogonin] is 91.2 (inactive); for `CCC1C(=O)OCC1Cc1cncn1C.O=[N+]([O-])O` (centres undefined) [Pilocarpine nitrate] it is 98.7 (inactive); for `NC(Cc1cccc(-c2ccccc2CP(=O)(O)O)c1)C(=O)O` (stereo not drawn) [Phenylbenzene-omega-phosphono-alpha-amino acid] it is 89.5 (inactive). Turning to `CNC1C(OC2C(OC3C(O)C(O)C(N=C(N)N)C(O)C3N=C(N)N)OC(C)C2(O)C=O)OC(CO)C(O)C1O` (centres undefined) [Streptomycin], the H1.0 immunofluorescence intensity was 96.7 (inactive). The figure for `N#Cc1ccc(C(c2ccc(C#N)cc2)n2cncn2)cc1` [Letrozole] is 96.8 (inactive); for `O=C1OC(C(O)CO)C(O)=C1O` (centres undefined) [Ascorbic acid] it is 94 (inactive).

Regarding `CC(C)S(=O)(=O)N[C@H]1CCOC[C@@H]1c1ccc(-c2ccc(C#N)s2)cc1`, the H1.0 immunofluorescence intensity was 96.5 (inactive).

As for `Cc1ccc(=O)n(-c2ccccc2)c1` [Pirfenidone], the H1.0 immunofluorescence intensity is 90.3 (inactive). For `Cc1cccc(C)c1OCC(N)C(C)C.I` (centres undefined), the H1.0 immunofluorescence intensity was 91.3 (inactive).

`COc1cc(C(O)CO)ccc1OS(=O)(=O)[O-].[K+]` (centres undefined) [MHPG sulfate potassium]: the H1.0 immunofluorescence intensity is 89.9 (inactive). The figure for `COc1cc(Br)c(Nc2nc(-c3c(C)nc4ncccn34)cs2)c(Br)c1` is 108 (inactive). Turning to `CC(C)(C)c1ccc(S(=O)(=O)NCc2ccc(C(=O)Nc3cccnc3)cc2)cc1`, the H1.0 immunofluorescence intensity was 86.8 (inactive).
